According to PubChem BioAssay (EPA / NIEHS):
Several values for one entry are separate records, joined by “and”; a condition that tells them apart may be missing. Identical values can stand only once. Where a structure was tested more than once in an assay, its records may differ in their call. Activity calls are given as the source filed them. How the source made its calls: active means hit-call score of the fitted dose curve at least 0.9, where 1 is the maximum; inactive means score below 0.9.

What was measured:
[1] = read-out: Interleukin 17F (IL17F), IL17F (gene 112744); assay: BSK_BT_xIL17F: BioMAP Diversity Plus: BT Assay for Interleukin 17F (IL17F) Biomarker Activity (AID 2284243); settings: primary human B cells with PBMC
In short: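 Compound was added to co-cultures of human B cells and PBMC. After 24 hours, IL-17F released into the medium was measured with LumineX xMAP technology. Responses were then fitted upward relative to DMSO.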

[2] = read-out: Actin alpha 1 (ACTA1), ACTA1 (gene 58); assay: BSK_MyoF_ACTA1: BioMAP Diversity Plus: MyoF Assay for Actin alpha 1 (ACTA1) Biomarker Activity (AID 2284244); settings: primary human lung fibroblasts
In short: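 Human lung fibroblasts (MyoF system) dosed with test chemical for 24 h; α-SMA measured by ELISA. Gain of signal fitted relative to DMSO negative control as baseline.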

[3] = read-out: Interleukin 2 (IL2), IL2 (gene 3558); assay: BSK_BT_xIL2: BioMAP Diversity Plus: BT Assay for Interleukin 2 (IL2) Biomarker Activity (AID 2284245); settings: primary human B cells with PBMC
In short: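 Human B cells co-cultured with PBMC, exposed to test chemical for 24 h. Secreted IL-2 quantified by Luminex xMAP bead immunoassay; activity fitted in the positive direction relative to DMSO vehicle baseline.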

[4] = read-out: Basic fibroblast growth factor (bFGF), FGF2 (gene 2247); assay: BSK_MyoF_bFGF: BioMAP Diversity Plus: MyoF Assay for Basic fibroblast growth factor (bFGF) Biomarker Activity (AID 2284246); settings: primary human lung fibroblasts
In short: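 Human lung fibroblasts were dosed with chemicals and bFGF was quantified by ELISA 24 h later. Activity was fitted in the gain-of-signal direction relative to DMSO as negative control and baseline. Parallel SRB total-protein staining tracked overt cytotoxicity.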

[5] = read-out: Collagen IV, COL4A1 (gene 1282); assay: BSK_MyoF_CollagenIV: BioMAP Diversity Plus: MyoF Assay for Collagen IV Biomarker Activity (AID 2284247); settings: primary human lung fibroblasts
In short: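 Primary human lung fibroblasts were exposed to test chemicals and sampled 24 h after dosing. Collagen IV levels were measured by ELISA and fitted in the positive direction against DMSO as negative control and baseline.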

[6] = read-out: Monokine induced gamma interferon (MIG), CXCL9 (gene 4283); assay: BSK_KF3CT_MIG: BioMAP Diversity Plus: KF3CT Assay for Monokine induced gamma interferon (MIG) Biomarker Activity (AID 2284248); settings: primary human keratinocytes with fibroblasts
In short: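 KF3CT system: keratinocyte/fibroblast co-culture, 24 h post-dose, MIG by ELISA; activity vs DMSO, positive fitting direction.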

[7] = read-out: Collagen I, COL1A1 (gene 1277); assay: BSK_hDFCGF_CollagenI: BioMAP Diversity Plus: hDFCGF Assay for Collagen I Biomarker Activity (AID 2284250); settings: primary human foreskin fibroblasts
In short: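 Primary human foreskin fibroblasts (hDFCGF system) exposed to chemical for 24 h; Collagen I measured by ELISA. Activity fitted in the positive direction relative to DMSO baseline, with SRB total-protein staining in parallel cultures for overt cytotoxicity.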

[8] = read-out: Interferon-inducible T-cell alpha chemoattractant (ITAC), CXCL11 (gene 6373); assay: BSK_hDFCGF_ITAC: BioMAP Diversity Plus: hDFCGF Assay for Interferon-inducible T-cell alpha chemoattractant (ITAC) Biomarker Activity (AID 2284251); settings: primary human foreskin fibroblasts
In short: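 Fibroblasts (human foreskin, primary) are treated with chemical, cultured 24 h, then assayed for I-TAC by ELISA. Overt toxicity is checked in parallel cultures by sulforhodamine B staining of total protein at the same time point.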

[9] = read-out: Plasminogen activator inhibitor-1 (PAI1), SERPINE1 (gene 5054); assay: BSK_KF3CT_PAI1: BioMAP Diversity Plus: KF3CT Assay for Plasminogen activator inhibitor-1 (PAI1) Biomarker Activity (AID 2284252); settings: primary human keratinocytes with fibroblasts
In short: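 Human primary keratinocyte/foreskin fibroblast co-culture was dosed with compound and sampled at 24 h. PAI-1 was quantified by ELISA, with activity fitted in the positive direction relative to DMSO vehicle as baseline.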

[10] = read-out: Vascular cell adhesion molecule 1 (VCAM1), VCAM1 (gene 7412); assay: BSK_BF4T_VCAM1: BioMAP Diversity Plus: BF4T Assay for Vascular cell adhesion molecule 1 (VCAM1) Biomarker Activity (AID 2284249); settings: primary human bronchial epithelial cells with fibroblasts
In short: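 Human bronchial epithelial cell and dermal fibroblast co-culture exposed 24 h. VCAM-1 measured by ELISA; parallel SRB total-protein staining for cytotoxicity. Fitted in positive direction relative to DMSO.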

Measured: AC50

N=C(N)C(F)(F)C(F)(F)C(F)(F)C(F)(F)C(F)(F)C(F)(F)C(F)(F)F
inactive: [1] | [2] | [3] | [4] | [5] | [6] | [7] | [9]
active: [1] 31.7 µM | [3] 45.7 µM | [7] 30 µM | [8] 57.6 µM and 52.7 µM

O=C(O)C(F)(F)C(F)(F)C(F)(F)C(F)(F)C(F)(F)C(F)(F)C(F)(F)C(F)(F)C(F)(F)C(F)(F)C(F)(F)C(F)(F)F
active: [2] 0.786 µM | [6] 20.5 µM | [8] 3.49 µM
inactive: [1] | [2] | [3] | [4] | [5] | [6] | [7] | [8] | [9]

O=C(O)C=C(C(F)(F)F)C(F)(F)F
active: [1] 10.4 µM and 8.84 µM | [3] 10.1 µM and 5.58 µM
inactive: all other assays above

CCCCNc1ccccc1
inactive: [1] | [2] | [3] | [4] | [5]

O=C(CC(=O)C(F)(F)C(F)(F)F)C(F)(F)F
inactive: [1] | [2] | [3] | [4] | [5] | [6] | [7] | [8] | [9]
active: [1] 20.8 µM

CCCCCCCCCCCCCCCC[N+](C)(C)Cc1ccccc1
active: [1] 2.96 µM | [2] 1.36 µM | [3] 2.01 µM | [4] 2.02 µM | [5] 3.21 µM

CC(=O)Nc1ccc(N=Nc2cc(C)ccc2O)cc1
active: [5] 10.6 µM
inactive: [1] | [2] | [3] | [4]

Nc1ccc([N+](=O)[O-])cc1O
inactive: [1] | [2] | [3] | [4] | [5]

FC(F)(F)C(F)(F)CNCC(F)(F)C(F)(F)F
inactive: all assays above

FC(F)(F)C(F)(F)C(F)(F)N(C(F)(F)C(F)(F)C(F)(F)F)C(F)(F)C(F)(F)C(F)(F)F
inactive: all assays above

CS(C)(=O)=O
inactive: [1] | [2] | [3] | [4] | [5]

CCO[Si](CCC(F)(F)C(F)(F)C(F)(F)C(F)(F)C(F)(F)C(F)(F)F)(OCC)OCC
inactive: all assays above

OCC(F)(F)C(F)(F)C(F)(F)C(F)(F)C(F)(F)C(F)F
inactive: all assays above

CCCCCCC(C)OC(=O)CCCCC(=O)OC(C)CCCCCC (configuration not stated)
inactive: [1] | [2] | [3] | [4] | [5]

FC1CC(F)(F)C(F)(F)C1(F)F (configuration not stated)
inactive: all assays above

C=CC/C=C/C/C=C/C/C=C/C
inactive: [1] | [2] | [3] | [4] | [5]

NC(=O)C(F)(F)C(F)(F)C(F)(F)C(F)(F)F
inactive: all assays above

CO[Si](OC)(c1ccccc1)c1ccccc1
active: [2] 30.8 µM
inactive: [1] | [3] | [4] | [5]

Oc1ccc(Nc2ccccc2)cc1
inactive: [2] | [4] | [5]
active: [1] 27.7 µM | [3] 37.2 µM

Cc1ccc(S(=O)(=O)OCC(F)(F)C(F)(F)C(F)(F)C(F)(F)C(F)(F)C(F)F)cc1
inactive: all assays above

FC(F)(F)C(F)(F)C(F)(F)CI
active: [8] 0.22 µM
inactive: [1] | [2] | [3] | [4] | [5] | [6] | [10] | [7] | [8] | [9]

CCCCOCCOCCOC(=O)CCCCC(=O)OCCOCCOCCCC
inactive: [1] | [2] | [3] | [4] | [5]

O[Si](c1ccccc1)(c1ccccc1)c1ccccc1
inactive: [4] | [5]
active: [1] 32.6 µM | [2] 20 µM | [3] 31.3 µM

C#C[C@]1(O)CC[C@H]2[C@@H]3CCc4cc(OC)ccc4[C@H]3CC[C@@]21C
inactive: [2] | [3] | [4] | [5]
active: [1] 20 µM

CC(CCl)OP(=O)(OC(C)CCl)OC(C)CCl (configuration not stated)
inactive: [1] | [2] | [3] | [4] | [5]

O=C(O)C(F)(F)C(F)(F)OC(F)(F)F
inactive: all assays above

O=S(=O)(O)C(F)(F)C(F)(F)C(F)(F)C(F)(F)C(F)(F)C(F)(F)C(F)(F)F
inactive: all assays above

CCc1c(Br)c(Br)c(Br)c(Br)c1Br
inactive: [1] | [2] | [3] | [4] | [5]

CCCCCCCOC(=O)c1ccccc1C(=O)OCCCCCCC
inactive: [2] | [4] | [5]
active: [1] 12.2 µM | [3] 17.5 µM

OCC(F)(F)C(F)(F)C(F)(F)F
inactive: all assays above

O=C(O)C(F)(F)C(F)(F)C(F)(F)C(F)(F)C(F)(F)C(F)(F)C(F)(F)C(F)(F)Cl
active: [2] 50.7 µM and 43.8 µM | [5] 7.89 µM | [6] 45.7 µM and 54.2 µM | [8] 29 µM and 36.7 µM | [9] 32.8 µM and 37.8 µM
inactive: [1] | [3] | [4] | [5] | [7]

CCc1ccc(C(c2ccc(CC)cc2)C(Cl)Cl)cc1
inactive: [5]
active: [1] 29.7 µM | [2] 7.07 µM | [3] 30.3 µM | [4] 28.9 µM

C=C(C)C(=O)OCC(F)(F)C(F)(F)C(F)(F)C(F)(F)C(F)(F)C(F)(F)C(F)(F)F
inactive: all assays above

COC(=O)CCC(F)(F)C(F)(F)C(F)(F)C(F)(F)F
inactive: all assays above

CCN(CC)c1ccc2c(C)cc(=O)oc2c1
inactive: [1] | [2] | [3] | [4] | [5]

FC(F)(F)C(F)(F)C(F)(F)C(F)(F)C(F)(F)C(F)(F)C(F)(F)Br
not listed: [10]
inactive: all other assays above

C=CC(F)(F)C(F)(F)C(F)(F)C(F)(F)C(F)(F)C(F)(F)C(F)(F)C(F)(F)C=C
not listed: [10]
inactive: all other assays above

O=C(O)C(F)(F)C(F)(F)F
not listed: [10]
inactive: all other assays above
